From PubChem BioAssay
D1 antagonist = Antagonist of Human D 1 Dopamine Receptor: qHTS | HEK293 TREx D1 cells, calcium flux, dopamine EC80; stronger effect = lower value | activity change, negative = inhibition, % at 10 µM | 3.2% of 360,000 active | AID 504652, 2011; in the data active = activity change below about -30%; also: % is scaled to controls: 0 for no effect and ±100 for the full control effect
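After overnight tetracycline induction at 30 C, force-coupled D1 HEK293 cells took up a no-wash calcium dye at room temperature. Compounds were added and monitored 180 s, and the response to EC80 dopamine was then recorded.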
DRD3 antagonist = qHTS of D3 Dopamine Receptor Antagonist: qHTS; 2.5% of 360,000 active; AID 652054, 2013; D3R cells, DiscoveRx beta-arrestin luminescence, antagonist mode; stronger effect = lower value; max response, negative = inhibition, %; in the data active = max response below about -50%; inconclusive = no clear call, values can overlap the other calls; also: % is scaled to controls: 0 for no effect and ±100 for the full control effect
Target sequence (P35462 whole entry, looked up): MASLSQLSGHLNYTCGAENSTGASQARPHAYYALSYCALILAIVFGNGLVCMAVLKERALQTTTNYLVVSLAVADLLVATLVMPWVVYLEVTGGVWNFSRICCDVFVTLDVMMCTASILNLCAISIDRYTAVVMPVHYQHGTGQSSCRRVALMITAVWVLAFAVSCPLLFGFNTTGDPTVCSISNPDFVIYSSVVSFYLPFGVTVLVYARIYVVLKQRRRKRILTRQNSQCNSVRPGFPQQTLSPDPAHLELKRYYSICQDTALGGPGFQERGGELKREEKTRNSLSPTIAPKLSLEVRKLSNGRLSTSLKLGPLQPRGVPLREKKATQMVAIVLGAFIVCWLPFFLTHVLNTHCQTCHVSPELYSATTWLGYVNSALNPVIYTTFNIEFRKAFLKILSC
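Cells expressing the human receptor were seeded at 1500 cells/well, incubated overnight at 37 degrees C in 5% CO2, then exposed to library compounds with dopamine controls for 90 minutes at 37 degrees C before luminescent detection.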
D1 PAM = Potentiators of Human D1 Dopamine Receptor: qHTS; AID 504651, 2011; potentiation, % at 10 µM; 0.036% of 360,000 active; D(1A) dopamine receptor (Homo sapiens), P21728; HEK293 TREx D1 cells, calcium flux, dopamine EC20 potentiation; in the data active = potentiation above about 30%; also: 0% is about no effect
D1 agonist = Allosteric Agonists of the Human D1 Dopamine Receptor: qHTS | D(1A) dopamine receptor (Homo sapiens), P21728 | activation, % at 2 µM | 1% of 360,000 active | HEK293 T-REx D1 cells, calcium flux, agonist mode | AID 504660, 2011; in the data active = activation above about 30%; also: 0% is about no effect
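Agonism was scored from calcium flux recorded over 180 s (1 read/s) after pintool compound addition, following a 10-cycle baseline. Cells were inducible force-coupled HEK293 TREx D1, plated overnight at 30 C and loaded with no-wash calcium dye.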
D3 ag = qHTS of D3 Dopamine Receptor Agonist: qHTS. D(3) dopamine receptor (Homo sapiens), P35462. D3R DiscoveRx beta-arrestin cells, luminescence, 90 min. max activation, %. 0.58% of 410,000 active; in the data active = max activation above about 30%; also: 0% is about no effect
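Agonist mode: compounds and dopamine controls were applied to plated cells for 90 min at 37 degrees C after an overnight attachment at 1500 cells/well. Luminescent read-out followed 30 - 60 minutes at room temperature with DiscoveRx detection reagent.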
Numbers without * were called inactive. A selection: hits, their analogues and other compounds. The true share with any hit is near 6.1%.

COc1cc(/C=C2\SC(=O)NC2=O)ccc1Oc1cnccn1 was read as D1 antagonist -41*, DRD3 antagonist 7, D1 PAM 0, D1 agonist -1 and D3 ag 0.
`CC1=C(C(=O)OC(C)C)C(c2ccncc2)n2ncnc2N1` (configuration not stated) gave D1 antagonist -12, DRD3 antagonist 24, D1 PAM -2, D1 agonist 2 and D3 ag 2.
Oc1c(Br)cc(Br)cc1C=NCc1ccc(F)cc1 was read as D1 antagonist -1, DRD3 antagonist -67*, D1 PAM 1, D1 agonist 11 and D3 ag -32.
`Cc1cc(C)c2c(=O)cc(C(=O)Nc3sc4c(c3C(=O)NCc3ccccc3)CCCC4)oc2c1` gave D1 antagonist -86*, D1 PAM 3, D1 agonist -1 and D3 ag -3.
For O=C(Nc1ccc(OC(F)(F)F)cc1)Nc1cccnc1 the results were D1 antagonist -27, DRD3 antagonist 8, D1 PAM -12, D1 agonist 21 and D3 ag 2.
`O=C(Nc1ccc(Br)cc1F)c1ccc2nc(CCc3ccccc3)oc2c1` gave D1 antagonist 6, D1 PAM -2, D1 agonist 3 and D3 ag -19.
Cc1cccc(CNC(=O)C2CCN(S(=O)(=O)c3ccc4c(c3)CCCN4C(=O)C3CCC3)CC2)c1 was read as D1 antagonist -11, D1 PAM -2, D1 agonist 7 and D3 ag -3.
Screening CN(CC(=O)Nc1ccccc1C(F)(F)F)C(=O)c1ccc2c(=O)n3c(nc2c1)CCC3 returned D1 antagonist -32*, DRD3 antagonist -24, D1 PAM -5, D1 agonist 3 and D3 ag 4.
`CCn1c(CC(=O)Nc2ccccc2)nnc1SCc1nc2ccccc2c(=O)[nH]1` gave D1 antagonist 13, DRD3 antagonist -30, D1 PAM -4, D1 agonist 1 and D3 ag -10.
`CSC1=NCCN1S(=O)(=O)c1ccc(NC(C)=O)cc1` gave D1 antagonist 8, DRD3 antagonist 18, D1 PAM -5, D1 agonist 1 and D3 ag 4.
For CCOC(=O)c1c(CSc2ccc(C)cc2)n(C)c2cc(Br)c(O)c(CN(C)C)c12 the results were D1 antagonist -2, DRD3 antagonist 1, D1 PAM -2, D1 agonist 1 and D3 ag 2.
Cc1cc(F)ccc1NC(=O)C1CCCN(S(=O)(=O)c2ccc3c(c2)CCCC(=O)N3)C1 (configuration not stated) was read as D1 antagonist -15, D1 PAM 0, D1 agonist 0 and D3 ag 3.
For O=C(c1ccc(S(=O)(=O)N2CCC(c3nc4ccccc4[nH]3)CC2)cc1)N1CCOCC1 the results were D1 antagonist -89*, DRD3 antagonist -26, D1 PAM 8, D1 agonist 2 and D3 ag -6.
Screening CCN1CCc2nc3sc(C(=O)c4ccc(F)cc4)c(N)c3cc2C1 returned D1 antagonist -14, D1 PAM 0, D1 agonist 30* and D3 ag 4.
COC(=O)c1c(SC)nc2ccccc2c1OCc1ccc(C)cc1 was read as D1 antagonist 7, D1 PAM 1, D1 agonist 12 and D3 ag 40*.
`CCCN(C(=O)Cn1ncc2c1-c1ccccc1OC2)c1cccc(C)c1` gave D1 antagonist 29, D1 PAM 5, D1 agonist 1 and D3 ag -7.
`O=C(c1ccc(Cl)cc1)C(CN1CCCCC1)c1ccccc1` (configuration not stated) gave D1 antagonist -16, DRD3 antagonist -73*, D1 PAM -4, D1 agonist 0 and D3 ag -26.
`Cc1cc(NC(=S)N(CCCN2CCN(C)CC2)Cc2ccco2)ccc1Cl` gave D1 antagonist -31*, DRD3 antagonist -11, D1 PAM 0, D1 agonist 9 and D3 ag -7.
COc1ccccc1N1CCN(C(=O)c2cc3c(=O)n(C)c4ccccc4c3s2)CC1 was read as D1 antagonist -53*, D1 PAM -1, D1 agonist 2 and D3 ag -16.
`CN(C)c1ccc(CNS(=O)(=O)c2ccc3[nH]c4c(c3c2)CCCCC4)cc1` gave D1 antagonist -3, D1 PAM -1, D1 agonist 4 and D3 ag 0.
For COC(=O)c1[nH]c2cccc(OC)c2c1NC(=O)CCN1CCC(C(N)=O)CC1 the results were D1 antagonist -14, D1 PAM -2 and D1 agonist -1.
COc1ccc(C(=O)NNC(=S)NC(=O)c2ccco2)cc1 was read as D1 antagonist -7, DRD3 antagonist -58*, D1 PAM 5, D1 agonist 8 and D3 ag 2.
For CCn1cc([N+](=O)[O-])c(C(=O)N2N=C(c3ccc(OC)cc3OC)CC2c2ccccc2O)n1 (configuration not stated) the results were D1 antagonist -31*, DRD3 antagonist inconclusive, D1 PAM -2, D1 agonist 5 and D3 ag -4.
O=C(O)c1c(Cl)c(Cl)c(Cl)c(Cl)c1C(=O)N1CCOCC1 was read as D1 antagonist -35*, DRD3 antagonist 0, D1 PAM -3, D1 agonist 4 and D3 ag -7.
Cc1cccc(CCNC(=O)C2CCC(CNS(=O)(=O)c3c(C)cc(C)cc3C)CC2)c1 (configuration not stated) was read as D1 antagonist -6, D1 PAM 1, D1 agonist 9 and D3 ag -3.
`Cc1ccc(-n2ncc3c(NCCCN4CCOCC4)ncnc32)cc1` gave D1 antagonist -4, D1 PAM -3, D1 agonist -5 and D3 ag -15.
`CCc1ccc(NC(=O)c2ccc3c(c2)c(C)c(C)n3Cc2ccccc2)cc1` gave D1 antagonist 13, D1 PAM -4, D1 agonist 1 and D3 ag -1.
